ssDAF12 agonist – activators of S. stercoralis DAF-12 nuclear receptor. HEK293 ssDAF-12/GRIP1 lit1-tk-luc reporter, luminescence; % of 3 µM dafachronic acid response. activation, % at 6.8 µM. actives 1% (n = 370,000);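 active = activation above the mean over all tested compounds plus 3 SD, cut at about 0.9% in these data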
DAX1 inh-1 – NR0B1 (DAX1) inhibition. P51843. HEK293 Gal4-DAX1 luciferase reporter, luminescence. inhibition, % at 6.75 µM. actives 0.99% (n = 340,000);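 active = inhibition above the mean over all tested compounds plus 3 SD, cut at about 4.2% in these data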;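 note: inhibition shows as a rise in luminescence from relieved DAX1 repression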
Target sequence (P51843 207-470 limits assumed): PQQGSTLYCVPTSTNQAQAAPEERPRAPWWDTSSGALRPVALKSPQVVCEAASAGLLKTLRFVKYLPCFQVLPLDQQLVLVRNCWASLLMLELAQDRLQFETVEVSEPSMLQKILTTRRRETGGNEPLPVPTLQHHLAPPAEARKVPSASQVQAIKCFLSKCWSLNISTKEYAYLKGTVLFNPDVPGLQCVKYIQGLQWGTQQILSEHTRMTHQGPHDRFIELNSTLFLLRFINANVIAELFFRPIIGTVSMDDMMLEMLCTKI
hcDAF-12 act – H. contortus DAF-12 activation, primary screen; actives 1.4% (n = 370,000); activation, % at 6.8 µM; AID 652067; HEK293 hcDAF-12 lit1-tk-luc reporter, luminescence; 0% DMSO, 100% Δ7-dafachronic acid;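 active = activation above the mean of all tested compounds plus 3 SD, cut at about 5.5% in these data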
hgDAF-12 ag – hgDAF-12 agonism, primary luciferase screen; HEK293 GAL4-hgDAF12 UAS-luciferase reporter, agonist luminescence; normalized to butyrate control; actives 1.8% (n = 370,000); activation, % at 6.8 µM;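 active = activation above a cutoff set at the mean of all screened compounds plus 3 SD, cut at about 10% in these data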
GAA850 FXN act – frataxin GAA850 promoter activation. actives 0.56% (n = 360,000). activation, % at 6 µM. AID 540364. HEK293 lucGAA850 FXN promoter luciferase reporter, 24 h; percent of 10 µM SAHA response;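 active = activation above the average of all compounds screened plus 3 SD, cutoff fixed separately per campaign, cut at about 7.5% in these data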
DAX1 inh-2 – DAX1 (NR0B1) inhibition, primary screen; HEK293T StAR-luciferase reporter, SF-1/DAX-1 repression relief; inhibition, % at 6.8 µM; actives 1.1% (n = 370,000);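 active = inhibition above the mean over all tested compounds plus 3 SD, cut at about 3.6% in these data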;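 note: higher inhibition means more luminescence from relief of DAX-1 repression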
Large screens that a line does not name were inactive. A selection: hits, their analogues and other compounds. The true share with any hit is near 4.5%.

COc1cccc(/C=C2\SC(=S)N(CCC(=O)NNC(=O)c3ccccc3OC)C2=O)c1	ssDAF12 agonist 1.0
O=C1CCc2cccc(O)c2N1	DAX1 inh-1 4.9
CC(C)OC(=O)NCN1C(=O)C2C3C=CC(C3)C2C1=O (stereo unspecified)	hgDAF-12 ag 11
C(=N\Nc1nncc2ccccc12)/c1ccccn1	none
CCCC(=O)Nc1ccc(C(=O)NN=C(C2CC2)C2CC2)cc1	DAX1 inh-1 4.5
CCn1c(SCC(=O)NCC2CCCO2)nc2c([nH]c3ccccc32)c1=O (stereo unspecified)	none
Cc1ccc(C(=O)n2ccc3ccc(-c4ccc5ccn(Cc6ccccc6)c5c4)cc32)cc1	hcDAF-12 act 6.2 (no result: DAX1 inh-1, GAA850 FXN act)
O=C(N/N=C/C=C\c1ccco1)c1cccs1	ssDAF12 agonist 1.3 (no result: DAX1 inh-1)
C[C@H](O)[C@@H]1C(=O)N2CCc3c([nH]c4cccc(-c5ccccc5)c34)[C@@H]2C[C@@H]1N(C)C(=O)C1CCCCC1	none (no result: DAX1 inh-1, GAA850 FXN act)
COc1ccc(Cc2nc(-c3ccccc3)no2)cc1	hgDAF-12 ag 13
COc1cc(C)ccc1OCc1cc(C(=O)NC(C)Cn2cncn2)no1 (stereo unspecified)	hgDAF-12 ag 11.1
O=C(NCC(=O)N1CCCC(C(F)(F)F)C1)c1ccccc1Br (stereo unspecified)	ssDAF12 agonist 1.3
O=C(/C=C/c1ccccc1)Nc1cc(S(=O)(=O)N2CCOCC2)ccc1N1CCOCC1	DAX1 inh-1 4.5
CN(C)S(=O)(=O)c1cccc(C(=O)NCCc2ccccc2)c1	hcDAF-12 act 6.0, DAX1 inh-2 3.8
COc1ccc(CCN2CCCC(CN(C)C(=O)c3cc(C)oc3C)C2)cc1 (stereo unspecified)	hgDAF-12 ag 11
Cc1cccc(NC(=S)NCCC(C)C)c1	none
O=C(NC(=S)NCc1cccnc1)c1cccc2ccccc12	DAX1 inh-1 6.1
O=C(Nc1ccc2ccccc2c1)c1ccc(Cl)cc1Cl	hgDAF-12 ag 10.7
Cc1cc(CNC(=O)Cn2nc(C)c([N+](=O)[O-])c2C)c2ccccc2n1	DAX1 inh-2 4.3
O=C(Nc1nc2c(Cl)ccc(Cl)c2s1)c1ccco1	hcDAF-12 act 5.6
CC(C)n1c(O)c(/C=C2\C=Nc3ccccc32)sc1=Nc1ccccc1	none
CC(C)NC(=O)[C@]1(C#N)CC(=O)N(C)[C@@H]1c1ccccc1	none (no result: DAX1 inh-1, GAA850 FXN act)
COC(=O)c1ccc2c(c1)NC(=O)C(N(CC(C)C)CC(C)C)S2 (stereo unspecified)	DAX1 inh-1 5.1
O=C(Cc1ccccc1[N+](=O)[O-])NCc1ccc(Cl)cc1	ssDAF12 agonist 1.2
Cn1c(Cc2cccs2)nnc1SCC(=O)Nc1ccc2c(c1)OCO2	none (no result: DAX1 inh-1, GAA850 FXN act)
COc1ccc(NC(=O)c2cc(C(C)C)on2)c(OC)c1	hcDAF-12 act 6.4
CC1(c2nnnn2C2CCCCC2)CCCC(=O)N1CCc1ccc(O)cc1 (stereo unspecified)	none (no result: DAX1 inh-1, GAA850 FXN act)
COc1ccc(C2CCC3(CCC(=O)N3CCOC(=O)NCc3ccc(Cl)cc3)CC2)cc1 (stereo unspecified)	none (no result: DAX1 inh-1, GAA850 FXN act)
COC(=O)C1=CN(c2ccc(OC)cc2)C(N)=C(C#N)C1c1ccccc1F (stereo unspecified)	DAX1 inh-2 3.8 (no result: DAX1 inh-1, GAA850 FXN act)
COCc1ccc(C(=O)N(C)CC2CCCN(CCc3ccc(OC)cc3)C2)o1 (stereo unspecified)	DAX1 inh-2 4.5
CC1(C)CNc2cc(N)ccc2S1	none
COc1ccc(C2c3c(oc4ccccc4c3=O)C(=O)N2c2ccc(C)cn2)cc1OC (stereo unspecified)	DAX1 inh-1 5.0
COc1ccc(-c2nc(CS(=O)CC(=O)NCc3ccc4c(c3)OCO4)c(C)o2)cc1OC (stereo unspecified)	none
COc1cc2c(cc1NC(=O)c1ccco1)CCCC2	hcDAF-12 act 5.7
Cc1ccc(S(=O)(=O)Nc2ccc(-c3nc4ccc(C)cc4s3)cc2)cc1	none
CCOC(=O)c1c(N)sc(C(N)=O)c1C	none
COc1cc(Cl)ccc1OCc1cc(C(=O)NC(C)Cc2cccnc2)no1 (stereo unspecified)	none

Compound activity from PubChem BioAssay.
